PubChem BioAssay AID1825 (The Scripps Research Institute Molecular Screening Center, 2009)
Among all 290,000 compounds or so, about 2,300 (0.79%) were called active. The list comes from a sample in which actives are over-represented; it also holds similar structures and randomly drawn compounds. Values without a mark were called inactive. Rule as the data show it: active = inhibition above about 22%; inactive = the rest.

Assay: cytotoxicity in IEC-6 intestinal epithelial cells, primary screen, cytotoxicity control for KLF5 inhibitor project, cell-based, luminescence (AID 1825);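 also: 0% = plate median of test compound wells and 100% = cytotoxic reference compound wells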
Conditions: IEC-6 cytotoxicity, luminescence viability; at 5 µM; hits give high values

SMILES	inhibition
Cc1ccc(NC(=O)C(C)c2cccc(C(=O)c3ccccc3)c2)cc1 (configuration not stated)	3.2%
CCCc1c(C(=O)N/N=C(\C)CCc2ccc(OC)cc2)nnn1-c1nonc1N	1.1%
Cc1c(/C=N\NC(=O)c2cc3ccccc3o2)c2ccccc2n1C	43.7% (active)
CC1CC(C)CN(C(=O)CCNC(=O)Cn2cnc3ccccc3c2=O)C1 (configuration not stated)	0.9%
CCCCNc1nc2c(c(=O)n(C)c(=O)n2C)n1Cc1cccc(OC)c1	25.1% (active)
CCOc1cc(C)c(S(=O)(=O)NCc2ccccn2)cc1C	4.3%
CCOc1ccc(NC(=O)CC(Cc2ccc(Cl)cc2)C(=O)O)cc1 (configuration not stated)	5.3%
COc1cc2c(cc1OC)CN(C(=O)c1ccc(S(=O)(=O)N3CCCCCC3)cc1)CC2	0.2%
COc1ccccc1N1CCN(C(=O)c2cc(=O)c3cc(C)ccc3o2)CC1	17.9%
CC(C)c1cc(C(=O)N/N=C/C(Br)=C/c2ccccc2)n[nH]1	37.9% (active)
COc1ccc(Cl)cc1NC(=O)CN(C)Cc1ccc(OC)c(OC)c1	5.1%
Cc1ccc(-c2cc(=O)c3ccc(Cl)cc3[nH]2)cc1	0.6%
C=Cc1ccc(C(=O)N2CCCC(CCC(=O)N3CCN(c4ccccn4)CC3)C2)cc1 (configuration not stated)	-8.1%
COc1ccccc1/C=C1\SC(=O)N(CCC(=O)N(C)C2CCS(=O)(=O)C2)C1=O (configuration not stated)	-0.8%
COc1ccc(C)cc1-n1nnnc1SCc1nc2ccccc2c(=O)[nH]1	3.2%
COc1cccc(C(=O)Nc2ccc(N3CCCC3)cc2)c1	24.2% (active)
Cc1ccc(Nc2c3c(nc4ccccc24)CCC3)cc1	7.5%
CC(C)NC(=S)N1CCN(C(c2ccccc2)c2ccccc2)CC1	-1.6%
O=C(C1CCCO1)N1CCC(c2nc3ccccc3[nH]2)CC1 (configuration not stated)	-5.3%
Cc1cc(Nc2ccc(Cl)cc2)nc(N2CCOCC2)n1	11.5%
COC(=O)CSc1nnc(NC(=O)CCc2ccccc2)s1	8.2%
Cc1cccc(NC(=O)c2ccc([N+](=O)[O-])o2)c1	66.2% (active)
CCOc1cc(/C=N/Nc2cc(C)nc3ccc(C)cc23)ccc1O	-8.1%
COc1cc(NS(=O)(=O)c2ccc3ccccc3c2)c2ncccc2c1	93.3% (active)
COC(=O)COc1ccc2c(=O)c(Oc3ccccc3Br)coc2c1	5.7%

SMILES	inhibition
CC(NC(=O)COc1cccnc1[N+](=O)[O-])c1ccc(Cl)cc1Cl (configuration not stated)	-1.6%
COc1ccccc1N(CC(=O)N/N=C(\C)c1ccccc1O)S(=O)(=O)c1ccc(C)cc1	33.8% (active)
O=C1c2ccccc2C(=O)N1c1cccc2ccccc12	-0.4%
Cn1c(=O)[nH]c(=O)c2c1nc(N1CCN(C(c3ccccc3)c3ccccc3)CC1)n2CCO	-7.4%
CCOC(=O)c1cc(-c2nnc(-c3cc(OC)c(OC)c(OC)c3)o2)c(C)nc1C	-3.1%
COc1ccc(CNS(=O)(=O)c2cc(-c3cc(C)no3)ccc2C(C)C)cc1	77.6% (active)
CCCOc1ccc(C2=CSC3=NCCN23)cc1Cl	-2.6%
Cc1cccc2sc(N(CCCN(C)C)C(=O)CCS(=O)(=O)c3ccccc3)nc12	11.3%
Cc1cnc(C(=O)Oc2cccc(Cl)c2Cl)cn1	5.1%
CC(=O)Nc1c2c(nn1-c1cccc(C)c1)CSC2	2.5%
COc1cccc2cc(-c3cc(=O)oc4cc(C)c(O)cc34)oc12	-3.7%
O=C(N/N=C/c1coc2ccccc2c1=O)c1cc2ccccc2o1	4.7%
c1ccc(-n2nnnc2-c2cccnc2)cc1	4.3%
COc1ccccc1-c1nnc(NC(=O)c2ccc3ncsc3c2)o1	22.8% (active)
COc1ccc(NC(=O)c2cccc(Cl)c2)c[n+]1[O-]	2.7%
CSc1ncccc1C(=O)Nc1ccc(C)cn1	4.3%
CCOC(=O)C1CCN(C(=O)/C=C/c2cc(OC)c(OC)c(OC)c2)CC1	-2.6%
CCN(CC)CCN1C(=O)C(=O)/C(=C(/O)c2cnn(-c3ccccc3)c2C)C1c1cccs1 (configuration not stated)	3.3%
CC(C)C(=O)NCC(c1cccs1)S(=O)(=O)c1ccc(F)cc1 (configuration not stated)	7.2%
CC(=O)NC1=NN(C(C)=O)C(C)(c2ccc(C)cc2)S1 (configuration not stated)	-3.8%
CCC(CC)C(=O)Nc1c2c(nn1-c1ccc(C)cc1)CS(=O)(=O)C2	-3%
O=C(c1n[nH]c2c1CCC2)N1CCCC(Nc2cccc(F)c2)C1 (configuration not stated)	-8.3%
CSc1ncc(Cl)c(C(=O)Nc2cc(C)ccc2C)n1	4.1%
COc1cccc(-c2cc(C(=O)N3CCN(c4ccccc4OC)CC3)no2)c1	12.1%
CCOC(=O)/C=C/C(=O)OCC(=O)NC(c1ccccc1)c1ccccc1	50.9% (active)

SMILES	inhibition
Cn1c(=O)oc2cc(S(=O)(=O)NCCC(=O)NCc3ccccc3Cl)ccc21	0.7%
CSc1nc2ccc(NC(=O)c3c(F)cccc3F)cc2s1	8.5%
CC(=O)NC(Cc1c[nH]c2ccccc12)C(=O)NCCc1ccccc1 (configuration not stated)	-0.3%
Cc1cccc(C(=O)N2CCN(S(=O)(=O)N3CCCCC3)CC2)c1	-0.2%
Cc1ccc(C(=O)CCC(=O)N(C)CC(=O)Nc2c(Cl)cccc2Cl)cc1	1.7%
CN1C(=O)c2ccc(C(=O)Nc3ccc(Br)cn3)cc2C1=O	5.5%
COC(=O)C1=C(C)NC(=O)CC1c1ccccc1OC (configuration not stated)	-0.1%
CC(=O)NCCNC(=O)c1cc(-c2cccc3ccccc23)nc2ccccc12	4.3%
Cc1ccccc1NCC(=O)N/N=C\c1ccc([N+](=O)[O-])s1	-4.9%
Cc1cccc(-n2ncc(Cl)c(Cl)c2=O)c1	97.5% (active)
COc1ccc(S(=O)(=O)N2CCC(C(=O)NCc3ccco3)CC2)cc1C	-0.7%
O=S(=O)(Cc1nnnn1-c1ccccc1)c1ccccc1	1.5%
O=C(CN1CCCCCC1)Nc1ccc(Cl)cc1F	8.4%
COc1ccccc1NC(=O)c1ccc(C)s1	34.8% (active)
O=C(c1ccc(OC2CCN(Cc3ccccn3)CC2)cc1)N1CCCCCC1	-0.7%
CCOc1c(Nc2cccc(Cl)c2)c(=O)c1=O	23.4% (active)
CSc1nnc(NC(=O)c2nc(S(=O)(=O)Cc3ccc(C)cc3)ncc2Cl)s1	55% (active)
CC(C)(C)c1cc2cccnc2n1Cc1cccc(F)c1	-9.9%
COc1cccc(C(O)c2nc3ccccc3n2C)c1 (configuration not stated)	-1%
COCCN1C(=O)N(c2ccc(Cl)cc2)C(=O)C1CC(=O)Nc1cc(OC)cc(OC)c1 (configuration not stated)	-2.6%
Cc1cccc(NC(=O)C(C)SCc2ccccc2)c1 (configuration not stated)	0.6%
CCc1cccc(NC(=O)C2CCCN(S(=O)(=O)c3ccc4[nH]c(=O)ccc4c3)C2)c1 (configuration not stated)	-2.8%
Cc1nc(Nc2ccccc2F)c2nnn(Cc3ccccc3Cl)c2n1	-5.6%
CCN(CC)c1ccc(NC(=O)c2ccc(Cl)nc2)cc1	55.7% (active)
Cn1nccc1C(=O)NC1CCCc2c1cnn2-c1ccc(F)cc1F (configuration not stated)	31% (active)

SMILES	inhibition
O=C(NCCc1nnc2ccc(SCC(=O)N3CCOCC3)nn12)c1ccccc1	-3.4%
CC(C)OC(=O)CN1C(=O)C(=O)c2ccccc21	24.8% (active)
Cc1cccc(C(=O)Nc2ccc(C(=O)N/N=C/c3cccc(C)n3)cc2)c1	1.5%
Cc1ccc(/C=N/NC(=O)COc2ccccc2-c2ccccc2)cc1	85.6% (active)
NS(=O)(=O)c1cccc(NC(=O)CSc2nc3ccccc3n2-c2ccccc2)c1	-1.5%
CN(CCc1ccccn1)C1CCCN(S(=O)(=O)c2ccccc2Cl)C1 (configuration not stated)	5.5%
COc1ccc2oc(=O)cc(-c3cc4ccccc4o3)c2c1	2.8%
COC(=O)NC1(C(F)(F)F)NC(=O)N(C2CCCCC2)C1=O (configuration not stated)	1.9%
O=C(CCN1C(=O)C2C3C=CC(C3)C2C1=O)Nc1ccccc1F (configuration not stated)	-2.4%
COc1ccc(C(=O)Nc2ccc(NC(=O)C(C)C)nc2)cc1	-0.5%
COc1cc(Br)c(-c2sc(Nc3ccccc3)n[n+]2-c2ccccc2)cc1OC	-5.7%
CCCCN(CCCC)CCCNC(=O)CN1C(=O)COc2ccc(S(=O)(=O)N3CCC(C)CC3)cc21	7.2%
CN1C2CCC1CC(NC(=O)c1ccc([N+](=O)[O-])cc1)C2 (configuration not stated)	5%
CC(C)(C)c1cc[n+](-c2[nH]c(=O)sc2/C=N/N=C(\[O-])c2ccccc2)cc1	4.2%
COc1cccc(C(=O)Nc2ccc(N3CCN(C(=O)c4ccco4)CC3)cc2)c1	45% (active)
O=C(Nc1nnc(S(=O)(=O)N2CCOCC2)s1)c1cccc(Br)c1	0.3%
Cc1ccc(NS(=O)(=O)c2ccc(C(C)(C)C)cc2)cn1	-0.9%
COc1ccccc1N1CCN(S(=O)(=O)c2ccc3c(c2)NC(=O)CS3)CC1	2.9%
Cn1cc(CNC(=O)c2ccc(OC3CCN(Cc4ccccn4)CC3)cc2)cn1	5.4%
Cn1c(Nc2cccc(Cl)c2)nc2ccccc21	4.2%
Cc1ccc(NS(=O)(=O)c2ccc(C)c(NC(=O)COc3ccc4ccccc4c3)c2)c(C)c1	-2%
CSc1nnc2ccc(-c3ccc(C)cc3)nn12	23.2% (active)
